Measurements reported in PubChem BioAssay (Tox21).
Records with an inconclusive call do not appear. The source made the active and inactive calls. Unless noted, calls follow the shape of the dose curve; as a rule, active = well fitted curve in the direction sought with a large enough effect in the repeat runs; inconclusive = weak or mixed curves; inactive = no such curve, though single readings can be large; an effect the other way counts as inactive or inconclusive.

How the values were obtained:
[1] = qHTS assay to identify small molecule agonists of the RXR signaling pathway - cell viability counter screen (AID 1159529); also: series mostly up to about 77 µM; nearly all actives have a fitted effect of over 50% in size
How it was run: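 RXR-alpha-UAS-bla HEK 293T cells in medium with 2% charcoal-stripped FBS were pre-incubated 5 hr, then compound-treated 16 hr at 37 C. Viability was read by CellTiter-Glo luminescence in the same wells as the beta-lactamase assay, with tetraoctyl ammonium bromide as positive control.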

[2] = qHTS assay to identify small molecule antagonists of the retinoid acid receptor (RAR) signaling pathway - cell viability counter screen (AID 1159551); also: nearly all actives have a fitted effect of over 35% in size
How it was run: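 Luminescent ATP quantitation (CellTiter-Glo) gave cell viability in C3RL4 cells exposed to test chemicals for 6 h at 37 C alongside 1 uM final retinol.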

[3] = qHTS assay to identify small molecule antagonists of the retinoic acid receptor (RAR) signaling pathway (AID 1159552; also: nearly all actives have a fitted effect of over 50% in size)
How it was run: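 Retinol signaling pathway inhibitors screened in C3RL4 RARE-luciferase reporter cells seeded overnight at 37 C, then compounds added with 1 uM (final) retinol as pathway substrate. After 6 hr at 37 C, luciferase luminescence read after 30 min at room temperature.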

[4] = qHTS assay to identify small molecule agonists of the retinoic acid receptor (RAR) signaling pathway (AID 1159553)
How it was run: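 Luminescence from a RARE-driven luciferase reporter in C3RL4 cells served as the read-out, measured after 30 min with detection reagent at room temperature. Compounds in DMSO were applied for 6 hr at 37 C following overnight seeding.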

[5] = qHTS assay to identify small molecule antagonists of the estrogen related receptor (ERR) signaling pathway from Tox21 library - cell viability counter screen (AID 1224834); also: nearly all actives have a fitted effect of over 30% in size
How it was run: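 Fluorescence from CellTiter-Fluor gives the viability read-out, taken 30 min after reagent addition. Before that, ERR cells seeded 6 h earlier were incubated with compounds for 17.5 h at 37 C.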

[6] = qHTS assay to identify small molecule agonists of the constitutive androstane receptor (CAR) signaling pathway - cell viability counter screen (AID 1224836); also: series mostly up to about 92 µM; nearly all actives have a fitted effect of over 45% in size
How it was run: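 HepG2 cells stably carrying hCAR and a CYP2B6-2.2kb reporter; 15-concentration compounds plus PK11195 (final 0.75 uM), 23 hr at 37 C/5% CO2. Viability read by CellTiter-Fluor fluorescence.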

[7] = qHTS assay to identify small molecule antagonists of the constitutive androstane receptor (CAR) signaling pathway - cell viability counter screen (AID 1224837); also: series mostly up to about 92 µM; nearly all actives have a fitted effect of over 45% in size
How it was run: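 HepG2-CYP2B6-hCAR cells, 2500/well, 4 hr pre-incubation; compound titration, 15 conc.; CITCO 50 nM final; 23 hr, 37 C/5% CO2; CellTiter-Fluor, fluorescence intensity.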

[8] = molecular target: Nuclear receptor subfamily 1 group I member 3 (Homo sapiens) (UniProt Q14994); assay: qHTS assay to identify small molecule antagonists of the constitutive androstane receptor (CAR) signaling pathway (AID 1224838);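 also: HepG2 cells stably expressing hCAR with CYP2B6 luciferase reporter stimulated by CITCO; nearly all actives have a fitted effect of over 40% in size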
How it was run: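 HepG2-CYP2B6-hCAR cells; 4 h pre-incubation; cpd (15 conc) + CITCO 50 nM final; 24 h, 37 C/5% CO2; ONE-Glo, luminescence.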

[9] = molecular target: Nuclear receptor subfamily 1 group I member 3 (Homo sapiens) (UniProt Q14994); assay: qHTS assay to identify small molecule agonists of the constitutive androstane receptor (CAR) signaling pathway (AID 1224839);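 also: HepG2 cells stably carrying human CAR and a CYP2B6 luciferase reporter; series mostly up to about 92 µM; nearly all actives have a fitted effect of over 15% in size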
How it was run: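 HepG2 cells stably co-transfected with hCAR and a CYP2B6-2.2kb luciferase reporter; compounds at 15 concentrations with 0.75 uM PK11195 present. After 24 hr at 37 C, luciferase read by ONE-Glo luminescence.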

[10] = qHTS assay to identify small molecule antagonists of the estrogen related receptor signaling pathway with the pleiotropic PPARgamma coactivator (PGC) from Tox21 10K library - cell viability counter screen (AID 1224840; active = well fitted cell-killing curve with a large enough effect in the repeat runs, not every such curve was filed as active; also: nearly all actives have a fitted effect of over 40% in size)
How it was run: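 PGC/ERR cells, 2,000/well; 6 h pre-incubation 37 C/5% CO2; cpd in DMSO via pin tool; 17.5 h 37 C; CellTiter-Fluor, 30 min; fluorescence.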

[11] = molecular target: Thyrotropin receptor (Homo sapiens) (UniProt P16473); assay: qHTS assay to identify small molecule agonists of the thyroid stimulating hormone receptor (TSHR) signaling pathway (AID 1224843; calls by dose curve; also: nearly all actives have a fitted effect of over 45% in size)
How it was run: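 TSHR-HEK293 cells in agonist mode, 30 min room-temperature step, then cAMP measured by competitive HTRF (cAMP-d2 with anti-cAMP cryptate) after 1 h at room temperature. Tested at 15 concentrations in triplicate.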

[12] = qHTS assay to identify small molecule agonists of the hypoxia (HIF-1) signaling pathway - cell viability counter screen (AID 1224844; calls by dose curve; also: nearly all actives have a fitted effect of over 50% in size)
How it was run: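 ME-180 HRE-bla cells, 2,000/well, 0.5% dialyzed FBS; 5 hr settle, 17 hr compound at 37C/5% CO2; CCF4-AM reporter read first, then CellTiter-Glo luminescence after 30 min RT.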

[13] = molecular target: Luciferin 4-monooxygenase (Photinus pyralis) (UniProt P08659); assay: qHTS assay to identify small molecule inhibitors of firefly luciferase (AID 1224835); also: series mostly up to about 120 µM; nearly all actives have a fitted effect of over 25% in size
How it was run: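 Biochemical qHTS: compounds run as interplate titrations against purified firefly enzyme, with D-luciferin and ATP each at its KM concentration. Light output recorded by CCD imaging.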

[14] = qHTS assay to identify small molecule antagonists of the estrogen related receptor signaling pathway with the pleiotropic PPARgamma coactivator (PGC) from Tox21 10K library (AID 1224841; call rule not given here; also: series mostly up to about 92 µM; actives are mostly falling curves and most rising ones were filed inactive; nearly all actives have a fitted effect of over 50% in size)
How it was run: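 PGC/ERR cell line, 2,000 cells/well; 6 h pre-incubation 37 C/5% CO2; compounds (DMSO) pinned in; 18 h, 37 C; One-Glo, 30 min RT; luminescence.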

[15] = qHTS assay to identify small molecule agonists of the estrogen related receptor signaling pathway with the pleiotropic PPARgamma coactivator (PGC) from Tox21 10K library (AID 1224842); also: nearly all actives have a fitted effect of over 15% in size
How it was run: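 PGC/ERR reporter cell line, 2,000 cells per well, incubated 6 h at 37 C before 23 nL compound in DMSO was added. After 18 h at 37 C, One-Glo luminescence read following 30 min at room temperature.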

Measured: Potency

Sequence of Nuclear receptor subfamily 1 group I member 3 (Homo sapiens) (Q14994 whole entry, looked up): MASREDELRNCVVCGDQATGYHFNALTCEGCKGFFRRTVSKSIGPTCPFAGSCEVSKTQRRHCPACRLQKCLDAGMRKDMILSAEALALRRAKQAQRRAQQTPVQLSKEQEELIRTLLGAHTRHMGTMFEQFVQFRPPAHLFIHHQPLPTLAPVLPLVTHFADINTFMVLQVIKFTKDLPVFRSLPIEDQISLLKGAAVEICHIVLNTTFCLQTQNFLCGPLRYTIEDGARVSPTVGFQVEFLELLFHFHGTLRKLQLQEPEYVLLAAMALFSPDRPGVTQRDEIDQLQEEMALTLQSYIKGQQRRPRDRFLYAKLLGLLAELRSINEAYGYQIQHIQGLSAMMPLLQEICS
Sequence of Thyrotropin receptor (Homo sapiens) (P16473 whole entry, looked up): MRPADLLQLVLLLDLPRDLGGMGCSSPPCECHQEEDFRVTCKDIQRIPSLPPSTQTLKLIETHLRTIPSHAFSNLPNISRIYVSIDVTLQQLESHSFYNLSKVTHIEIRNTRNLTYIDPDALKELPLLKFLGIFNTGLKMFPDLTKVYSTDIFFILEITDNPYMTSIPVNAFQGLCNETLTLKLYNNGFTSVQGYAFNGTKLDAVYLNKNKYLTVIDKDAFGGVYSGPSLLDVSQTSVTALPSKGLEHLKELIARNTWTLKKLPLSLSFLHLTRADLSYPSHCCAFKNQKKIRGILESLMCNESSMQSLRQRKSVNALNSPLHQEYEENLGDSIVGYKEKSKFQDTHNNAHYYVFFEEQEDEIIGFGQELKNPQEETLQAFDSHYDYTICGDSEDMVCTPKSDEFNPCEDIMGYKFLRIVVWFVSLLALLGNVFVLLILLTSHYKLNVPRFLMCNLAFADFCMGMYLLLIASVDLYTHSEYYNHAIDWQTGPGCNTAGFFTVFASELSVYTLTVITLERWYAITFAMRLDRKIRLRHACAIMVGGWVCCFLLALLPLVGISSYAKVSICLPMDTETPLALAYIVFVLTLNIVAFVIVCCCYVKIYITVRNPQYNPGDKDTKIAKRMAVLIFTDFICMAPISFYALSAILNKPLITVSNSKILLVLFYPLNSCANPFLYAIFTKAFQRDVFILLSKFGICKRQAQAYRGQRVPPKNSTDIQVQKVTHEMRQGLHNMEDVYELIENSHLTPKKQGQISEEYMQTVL
Sequence of Luciferin 4-monooxygenase (Photinus pyralis) (P08659 whole entry, looked up): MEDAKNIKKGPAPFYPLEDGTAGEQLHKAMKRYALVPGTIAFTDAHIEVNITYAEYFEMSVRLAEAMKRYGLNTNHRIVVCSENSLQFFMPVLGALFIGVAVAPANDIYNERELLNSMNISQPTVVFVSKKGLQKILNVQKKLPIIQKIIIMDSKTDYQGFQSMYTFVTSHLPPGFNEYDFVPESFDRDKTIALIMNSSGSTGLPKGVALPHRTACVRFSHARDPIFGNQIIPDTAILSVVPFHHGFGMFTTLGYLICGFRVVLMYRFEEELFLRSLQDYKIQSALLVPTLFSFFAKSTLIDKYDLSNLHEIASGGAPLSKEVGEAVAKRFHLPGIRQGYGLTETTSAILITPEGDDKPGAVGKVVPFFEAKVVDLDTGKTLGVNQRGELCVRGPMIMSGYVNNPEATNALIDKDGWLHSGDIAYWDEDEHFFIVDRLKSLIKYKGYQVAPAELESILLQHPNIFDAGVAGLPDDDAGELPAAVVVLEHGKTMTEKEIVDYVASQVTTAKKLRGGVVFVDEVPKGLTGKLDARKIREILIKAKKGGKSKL

BrCCCCCCBr
inactive: [1] | [2] | [3] | [4] | [5] | [6] | [7] | [8] | [9] | [10] | [11] | [12]

Cc1cnc[nH]1
inactive: [1] | [2] | [3] | [4] | [5] | [13] | [6] | [7] | [8] | [9] | [10] | [11] | [12]

N#CC(Cl)(Cl)Cl
inactive: [1] | [2] | [3] | [4] | [5] | [13] | [6] | [7] | [8] | [10]

CCCCc1ccc(O)cc1
inactive: [1] | [2] | [3] | [4] | [5] | [13] | [6] | [7] | [8] | [10] | [11] | [12]

CC(C)CC#N
inactive: [1] | [2] | [3] | [4] | [5] | [13] | [6] | [7] | [10] | [11] | [12]

Cc1nc(N)nc(N)n1
inactive: [1] | [2] | [3] | [4] | [5] | [13] | [6] | [7] | [8] | [9] | [10] | [11] | [12]

N#Cc1ccncc1
inactive: [1] | [2] | [3] | [4] | [5] | [13] | [6] | [7] | [10] | [14] | [15] | [12]

CC1(C)COP(Oc2ccccc2)OC1
inactive: [1] | [2] | [3] | [4] | [5] | [13] | [6] | [7] | [8] | [10] | [14] | [15] | [11]

CC(C)(C)C(=O)C(Oc1ccc(Cl)cc1)n1cncn1 (stereo unspecified)
inactive: [1] | [2] | [3] | [4] | [5] | [13] | [6] | [7] | [9] | [10] | [12]

COc1cc2c(cc1OC)[C@@]13CCN4CC5=CCO[C@H]6CC(=O)N2[C@H]1[C@H]6[C@H]5C[C@H]43
inactive: [1] | [2] | [3] | [4] | [5] | [13] | [6] | [7] | [8] | [9] | [10] | [12]

CC(C=O)Cc1ccc2c(c1)OCO2 (stereo unspecified)
inactive: [1] | [2] | [3] | [4] | [5] | [13] | [6] | [7] | [8] | [9] | [10] | [11]
